Compound activity deposited in PubChem by The Scripps Research Institute Molecular Screening Center.
PP5 primary: blocks human protein phosphatase 5 activity. P53041. 320,000 compounds, 0.18% hits. inhibition, % at 6.7 µM. purified PP5c, OMFP substrate fluorescence;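 active = inhibition above the campaign's mean inhibition across all tested compounds plus 3 SD, cut at about 9.5% in these data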;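 also: 0% = DMSO only and 100% = 100 µM cantharidin control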
Target sequence (P53041 whole entry, looked up): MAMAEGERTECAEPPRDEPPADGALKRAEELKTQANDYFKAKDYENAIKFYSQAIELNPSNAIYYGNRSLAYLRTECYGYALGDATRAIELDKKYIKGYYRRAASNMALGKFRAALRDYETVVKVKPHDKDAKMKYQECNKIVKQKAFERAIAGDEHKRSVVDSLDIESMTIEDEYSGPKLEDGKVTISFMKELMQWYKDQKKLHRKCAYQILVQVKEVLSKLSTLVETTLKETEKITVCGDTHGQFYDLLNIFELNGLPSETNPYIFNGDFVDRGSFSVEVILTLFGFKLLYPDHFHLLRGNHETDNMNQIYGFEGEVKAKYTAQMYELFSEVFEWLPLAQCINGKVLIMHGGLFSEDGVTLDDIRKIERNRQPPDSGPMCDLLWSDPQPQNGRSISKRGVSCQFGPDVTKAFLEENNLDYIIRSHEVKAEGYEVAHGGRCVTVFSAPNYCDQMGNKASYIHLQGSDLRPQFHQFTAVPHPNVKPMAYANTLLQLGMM
pPAFAH FP inh: pPAFAH (human) enzyme inhibition. Q13093. recombinant pPAFAH, FP-rhodamine probe fluorescence polarization. inhibition, % at 3.39 µM. 330,000 compounds, 1.5% hits. AID 463082;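 active = inhibition above the mean inhibition across the screen plus 3 SD, cut at about 25% in these data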;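 also: inhibitors block binding of the rhodamine activity-based probe so polarization drops; 0% = enzyme with DMSO and 100% = wells lacking pPAFAH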
PAFAH1B2 FP inh: PAFAH1B2 (human) inhibition; P68402; recombinant PAFAH1B2, FP-rhodamine activity probe, fluorescence polarization; inhibition, % at 3.39 µM; 340,000 compounds, 1.2% hits; AID 492953;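 active = inhibition above the mean of all tested compounds plus 3 SD, cut at about 24% in these data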;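 also: 0% = enzyme with DMSO and 100% = wells lacking PAFAH1B2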
PAFAH1B3 inh: inhibitors of human PAFAH1B3; Q15102; recombinant PAFAH1B3, FP-rhodamine probe, fluorescence polarization; inhibition, % at 3.39 µM; 340,000 compounds, 0.28% hits;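 active = inhibition above the screen-wide average of all tested compounds plus 3 SD, cut at about 25% in these data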;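 also: 0% = enzyme with DMSO only and 100% = wells lacking PAFAH1B3 protein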
PP1 counter: PP1-alpha (human) inhibition in PP5 counter-screen; inhibition, % at 6.7 µM; 320,000 compounds, 0.9% hits; purified PP1alpha, OMFP fluorescence; P62136; AID 2235;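 active = inhibition above the mean inhibition of all tested compounds plus 3 SD, computed separately for each screening campaign, cut at about 15% in these data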
PAFAH2 inh: inhibitors of human PAFAH2 | Q99487 | recombinant PAFAH2, FP-rhodamine activity probe, fluorescence polarization | inhibition, % at 3.39 µM | 340,000 compounds, 0.99% hits | AID 492956;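 active = inhibition above the mean over all tested compounds plus 3 SD, cut at about 30% in these data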;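 also: inhibitors block probe labeling of enzyme so polarization drops; 0% = enzyme with DMSO and 100% = wells lacking PAFAH2 protein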
pPAFAH confirm: pPAFAH (human) inhibition, confirmed | inhibition, % at 3.39 µM | recombinant pPAFAH, FP-Rh probe fluorescence polarization | AID 463230 | 2,300 compounds, 72% hits | shares compounds with pPAFAH FP inh;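 active = mean inhibition of the triplicate above the hit cutoff set for the earlier primary screen, cut at about 25% in these data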;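 also: 0% = enzyme with DMSO and 100% = wells lacking pPAFAH enzyme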
* hit, by the source's call. An excerpt weighted towards active compounds, which were near 3.4% of everything screened.

COc1cccc2[nH]c3c(N4CCN(Cc5ccc6c(c5)OCO6)CC4)ncnc3c12 was read as PP5 primary 1, pPAFAH FP inh 15 and PP1 counter 0.
Screening C/C(=N\NC(=O)c1cc(O)ccc1O)c1cccc(NC(=O)c2ccc(Cl)cc2)c1 returned PP5 primary 0, pPAFAH FP inh 46*, PAFAH1B2 FP inh 10, PAFAH1B3 inh 18, PP1 counter 7, PAFAH2 inh 9 and pPAFAH confirm 21.
For Cc1[nH]c2ccccc2c1/C=N/NC(=O)c1cccc(S(=O)(=O)Nc2cccc(C(F)(F)F)c2)c1 the results were PP5 primary 8, pPAFAH FP inh 40*, PAFAH1B2 FP inh 35*, PAFAH1B3 inh 43*, PP1 counter 2, PAFAH2 inh 12 and pPAFAH confirm 40*.
COc1cc(/C=N/Nc2ccc(S(N)(=O)=O)cc2[N+](=O)[O-])cc(OC)c1O was read as PP5 primary 2, pPAFAH FP inh 12, PAFAH1B2 FP inh 0, PAFAH1B3 inh 10, PP1 counter 2 and PAFAH2 inh 6.
`COc1ccc(CC(=O)OCC(=O)NCC2CCCO2)cc1OC` (stereo not drawn) gave PP5 primary 4, pPAFAH FP inh -2, PAFAH1B2 FP inh 2, PAFAH1B3 inh 0, PP1 counter -4 and PAFAH2 inh -3.
For Cc1[nH]c2ccc(C(=O)OCC(=O)NC3(C#N)CCCCC3)cc2c1C the results were PP5 primary 4, pPAFAH FP inh 45*, PAFAH1B2 FP inh 2, PAFAH1B3 inh 7, PP1 counter -2, PAFAH2 inh 86* and pPAFAH confirm 43*.
CC(=O)c1ccccc1OC(=O)c1ccc(-c2ccccc2)cc1 was read as PP5 primary -2, pPAFAH FP inh 2, PAFAH1B2 FP inh 0, PAFAH1B3 inh 6, PP1 counter 3 and PAFAH2 inh -1.
Screening CCOC(=O)c1ccc(NC(=O)CSc2nnc(CNc3ccc(C)cc3)n2C)cc1 returned PP5 primary 3, pPAFAH FP inh 0, PAFAH1B2 FP inh 8, PAFAH1B3 inh 4, PP1 counter 6 and PAFAH2 inh 9.
COc1ccc(N2CCN(C(=O)COC(=O)c3cccc(S(=O)(=O)Nc4cccc(C)c4)c3)CC2)cc1 was read as PP5 primary 1, pPAFAH FP inh 40*, PAFAH1B2 FP inh -4, PAFAH1B3 inh 2, PP1 counter 0, PAFAH2 inh 3 and pPAFAH confirm 44*.
COc1cccc(C2C(C(=O)c3ccc(C)o3)=C(O)C(=O)N2c2cc(C)on2)c1 (stereo not drawn) was read as PP5 primary 0, pPAFAH FP inh 5, PAFAH1B2 FP inh -2, PAFAH1B3 inh 4, PP1 counter 3 and PAFAH2 inh 13.
Cc1cccc(C)c1NC(=O)C(NC=O)c1ccc(Cl)cc1 (stereo not drawn) was read as PP5 primary 2, pPAFAH FP inh 0, PAFAH1B2 FP inh 2, PAFAH1B3 inh -3, PP1 counter -1 and PAFAH2 inh 2.
Screening CN(C)Cc1c(O)ccc2cc(-c3nc4ccccc4n3C)c(=O)oc12 returned PP5 primary 1, pPAFAH FP inh 5, PAFAH1B2 FP inh 4, PAFAH1B3 inh 8, PP1 counter -13 and PAFAH2 inh 0.
Screening Clc1ccccc1-c1nnn(Cc2ccc(-c3nn[nH]n3)cc2)n1 returned PP5 primary 3, pPAFAH FP inh -2, PAFAH1B2 FP inh 4, PAFAH1B3 inh 4, PP1 counter 2 and PAFAH2 inh -5.
Cc1cccc(-n2ccc(=O)c(C(=O)Nc3ccc(S(=O)(=O)Nc4nccs4)cc3)n2)c1 was read as PP5 primary -1, pPAFAH FP inh 6, PAFAH1B2 FP inh 0, PAFAH1B3 inh 11, PP1 counter 0 and PAFAH2 inh 13.
Clc1cccc(-c2ccc(C3Nc4cccc5cccc(c45)N3)o2)c1 was read as pPAFAH FP inh 39*, PAFAH1B2 FP inh 25*, PAFAH1B3 inh 31*, PAFAH2 inh -9 and pPAFAH confirm 38*.
Screening CCOC(=O)c1c(-c2ccc(C)c(C)c2)csc1NC(=O)C1CC=CCC1C(=O)O (stereo not drawn) returned PP5 primary 5, pPAFAH FP inh 41*, PAFAH1B2 FP inh 2, PAFAH1B3 inh -3, PP1 counter 10, PAFAH2 inh 18 and pPAFAH confirm 39*.
COc1cc2[nH]c3c(N4CCN(c5ccc(Cl)cc5)CC4)ncnc3c2cc1OC was read as PP5 primary 4, pPAFAH FP inh 62*, PAFAH1B2 FP inh 12, PAFAH1B3 inh 38*, PP1 counter 2, PAFAH2 inh 1 and pPAFAH confirm 54*.
CC1(C)CCC/C(=C\c2ccccc2)C1=O was read as PP5 primary 2, pPAFAH FP inh 46*, PAFAH1B2 FP inh 3, PAFAH1B3 inh 4, PP1 counter -4, PAFAH2 inh 2 and pPAFAH confirm 8.
COc1ccc(/C(N)=N/OC(=O)CCC2CCCC2)cc1OC was read as PP5 primary 1, pPAFAH FP inh 0, PAFAH1B2 FP inh 8, PAFAH1B3 inh 8, PP1 counter -1 and PAFAH2 inh 11.
`C=CCN=C(NC#N)SCC(=O)c1cccc(OC)c1` gave PP5 primary 4, pPAFAH FP inh 61*, PAFAH1B2 FP inh 4, PAFAH1B3 inh 16, PP1 counter -1, PAFAH2 inh 0 and pPAFAH confirm 10.
Screening Cc1ccc(Cl)cc1NC(=O)c1cc2ccccc2cc1O returned PP5 primary 1, pPAFAH FP inh 35*, PAFAH1B2 FP inh 2, PAFAH1B3 inh 4, PP1 counter 5, PAFAH2 inh 2 and pPAFAH confirm 14.
O=C(NCc1ccco1)c1ccc(OCC2CCCO2)cc1 (stereo not drawn) was read as PP5 primary -1, pPAFAH FP inh -5, PAFAH1B2 FP inh 6, PAFAH1B3 inh 11, PP1 counter -1 and PAFAH2 inh -3.
COc1ccc(-c2nc(-c3ccccc3)[nH]c(=O)c2C#N)cc1 was read as PP5 primary 2, pPAFAH FP inh 52*, PAFAH1B2 FP inh -6, PAFAH1B3 inh -6, PP1 counter -1, PAFAH2 inh 4 and pPAFAH confirm 0.
Screening CC(C)N(C(=O)[C@H]1C[C@H](CC(=O)NCC23CC4CC(CC(C4)C2)C3)C(=O)N2CCc3c([nH]c4cc(CCC(=O)N(C)C)ccc34)[C@]12C)C(C)C returned pPAFAH FP inh 45*, PAFAH1B2 FP inh 5, PAFAH1B3 inh 5, PAFAH2 inh -3 and pPAFAH confirm 33*.
Screening OC(CC#CCN1CCCC1)(c1ccccc1)c1ccccc1 returned PP5 primary 1, pPAFAH FP inh 0, PAFAH1B2 FP inh 5, PAFAH1B3 inh 7, PP1 counter 0 and PAFAH2 inh 2.
Screening CCCCN(C)S(=O)(=O)c1ccc(C(=O)Nc2nnc(-c3ccco3)o2)cc1 returned PP5 primary 5, pPAFAH FP inh 7, PAFAH1B2 FP inh 2, PAFAH1B3 inh 5, PP1 counter 11 and PAFAH2 inh -3.
